Data reported in the supplement of paper PMC7411054.
Counter-ions that a name gives are not always drawn.

Columns and labels:
Conditions in all cases: treatment time: 24 h
HepG2-ACTB-RAB5A = experiment: lowest phenotypically active concentration; higher = less potent
How it was run: (§1)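 Four wells per concentration (0.3, 1, 3 or 9 µM) were treated for 24 h in each of fifteen gene-edited reporter lines from A549, HepG2 and WPMY1 cells, then imaged live. After normalising live-cell features to solvent control wells, deviation was defined as ≥3 of 4 wells lying past the 95th percentile of control Euclidean distances. Reproducibility was defined as a median replicate Pearson correlation above the 95th percentile of non-replicates. Both had to hold for phenotypic activity.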

HepG2-CANX-COX4 = experiment: as above
How it was run: as §1

HepG2-GM130-SQSTM1 = experiment: as above
How it was run: as §1

HepG2-TUBA1B-RELA = experiment: as above
How it was run: as §1

WPMY1-ACTB-RAB5A [1] = experiment: as above
How it was run: as §1

WPMY1-CANX-COX4 = experiment: as above
How it was run: as §1

WPMY1-GM130-SQSTM1 = experiment: as above
How it was run: as §1

WPMY1-TP53BP1-CLTA = experiment: as above
How it was run: as §1

WPMY1-TUBA1B-RELA = experiment: as above
How it was run: as §1

WPMY1-ACTB-RAB5A [2] = experiment: phenotypically active (imaging signature differs from DMSO and reproducible) at any of 0.3-9 uM (binary (1 = active, 0 = inactive)); higher = active
How it was run: as §1

| SMILES | lowest phenotypically active concentration (HepG2-ACTB-RAB5A) | lowest phenotypically active concentration (HepG2-CANX-COX4) | lowest phenotypically active concentration (HepG2-GM130-SQSTM1) | lowest phenotypically active concentration (HepG2-TUBA1B-RELA) | lowest phenotypically active concentration (WPMY1-ACTB-RAB5A [1]) | lowest phenotypically active concentration (WPMY1-CANX-COX4) | lowest phenotypically active concentration (WPMY1-GM130-SQSTM1) | lowest phenotypically active concentration (WPMY1-TP53BP1-CLTA) | lowest phenotypically active concentration (WPMY1-TUBA1B-RELA) | phenotypically active (WPMY1-ACTB-RAB5A [2]) |
| --- | --- | --- | --- | --- | --- | --- | --- | --- | --- | --- |
| CON(C)C(=O)N1N=C(c2cc(F)ccc2F)S[C@@]1(CCCN)c1ccccc1 [ARRY 520 trifluoroacetate] | ≤ 0.3 µM | ≤ 0.3 µM | ≤ 0.3 µM | ≤ 0.3 µM | ≤ 0.3 µM | ≤ 0.3 µM | ≤ 0.3 µM | ≤ 0.3 µM | ≤ 0.3 µM | 1 (active) |
| CC(C)(N)c1cc(C(=O)N[C@@H]2CCc3ccc(OC4=C5CCC(=O)N=C5NC=C4)cc3C2)cc(C(F)(F)F)c1 [ML 786 dihydrochloride] | ≤ 0.3 µM | ≤ 0.3 µM | ≤ 0.3 µM | ≤ 0.3 µM | 1 µM | 1 µM | 1 µM | 1 µM | 9 µM | 1 (active) |
| COc1ccccc1-c1c[nH]c2ncc(-c3cncc(C(=O)N(C)C)c3)cc12 | ≤ 0.3 µM | ≤ 0.3 µM | ≤ 0.3 µM | ≤ 0.3 µM | ≤ 0.3 µM | ≤ 0.3 µM | ≤ 0.3 µM | ≤ 0.3 µM | 3 µM | 1 (active) |
| CNC(=O)Nc1ccc(-c2nc(N3CC4CCC(C3)O4)c3cnn(C4CCC5(CC4)OCCO5)c3n2)cc1 | ≤ 0.3 µM | ≤ 0.3 µM | ≤ 0.3 µM | ≤ 0.3 µM | ≤ 0.3 µM | ≤ 0.3 µM | ≤ 0.3 µM | ≤ 0.3 µM | ≤ 0.3 µM | 1 (active) |
| CCOC(=O)Nc1cc(-c2ccc(C)c(NS(C)(=O)=O)c2)nn2c(C)nnc12 [Bromosporine] | ≤ 0.3 µM | ≤ 0.3 µM | 1 µM | 1 µM | 1 µM | 1 µM | 1 µM | 1 µM | 1 µM | 1 (active) |
| C=C1CN(Cc2ccc(C(=O)Nc3ccccc3N)cc2)C(=O)c2ccccc21 | ≤ 0.3 µM | ≤ 0.3 µM | 1 µM | 1 µM | ≤ 0.3 µM | ≤ 0.3 µM | ≤ 0.3 µM | ≤ 0.3 µM | 3 µM | 1 (active) |
| COc1cc2nc(-c3cc(F)ccc3O)nc(N[C@@H]3CNC[C@H]3C(C)(C)O)c2cc1OC | 1 µM | 1 µM | 1 µM | 1 µM | 1 µM | 1 µM | 1 µM | 1 µM | 1 µM | 1 (active) |
| OC[C@H]1O[C@@H](n2cnc3c(NCc4ccco4)ncnc32)[C@H](O)[C@@H]1O [Kinetin riboside] | 1 µM | 1 µM | 3 µM | 1 µM | 1 µM | 3 µM | 1 µM | 1 µM | 3 µM | 1 (active) |
| Cc1cc(Nc2cc(N3CCN(C)CC3)nc(Sc3ccc(NC(=O)C4CC4)cc3)n2)[nH]n1 | ≤ 0.3 µM | ≤ 0.3 µM | ≤ 0.3 µM | ≤ 0.3 µM | ≤ 0.3 µM | ≤ 0.3 µM | ≤ 0.3 µM | ≤ 0.3 µM | ≤ 0.3 µM | 1 (active) |
| COc1cc(N2CCOCC2)ccc1Nc1ncc(Cl)c(Nc2ccccc2NS(C)(=O)=O)n1 | 3 µM | 3 µM | 3 µM | 3 µM | 9 µM | 9 µM | 9 µM | 9 µM | 3 µM | 1 (active) |
